This is one part of the list. A number with no mark means an inactive call. Active and inactive are the calls of the source.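 How the source made its calls: active means activation above the screen-wide mean activation plus 3 SD (cut at about 8% in these data); inactive means the rest.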

The test in a line: activators of NFAT-driven beta-lactamase reporter, confirmation, counter-screen for GALR2 agonist project, CHO NFAT-bla cells, FRET readout (AID 865).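 Further: 0% = DMSO with PBS wells and 100% = thapsigargin positive control wells.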 To be noted: at 5.6 µM, hits give high values.
As to `COC(=O)c1ccc(NC(=O)C(C)N2C(=O)c3ccccc3C2=O)cc1` (stereo unspecified), the activation is -1.44%.
As to `Fc1ccc(N2N=C(c3cccs3)CC2c2ccco2)c(F)c1` (stereo unspecified), the activation is 0.42%.
For `CC(=O)Oc1ccc(C(C)=O)c2c1OCCO2` the value was -1.79%; for `Cc1ccc(Cc2c(C)nc3nc(SCC(=O)NCCN4CCOCC4)nn3c2C)cc1`, -0.81%.
As to `Cn1c(=O)oc2cc(S(=O)(=O)N3CCC(C(=O)Nc4ccc(OC(F)(F)F)cc4)CC3)ccc21`, the activation is 1.18%.
As for `O=C(NC(=S)Nc1ccc(NC(=O)c2cccs2)cc1)c1ccc([N+](=O)[O-])cc1`, the activation was -1.18%.
To `CC/C(C)=N/Nc1nc2sc3c(c2c(=O)[nH]1)CC(C)(C)OC3` belongs -1.22%.
Take `COc1ccccc1N1N=C(c2cccs2)CC1c1ccccc1` (stereo unspecified): the activation was 6.25%.
Take `O=C1COc2ccc(NC(=O)N3CCN(c4ccc(F)cc4)CC3)cc2N1`: the activation was -0.56%.
Regarding `OC(COc1cccc2ccccc12)CN1CCN(c2ccccn2)CC1` (stereo unspecified), the activation is 0.34%.
Consider `COc1ccc(C(=O)CN2C(=O)NC(C)(c3ccc(C)cc3)C2=O)cc1OC` (stereo unspecified), for which the activation is -1.81%.
As for `CC(=O)N(Cc1cccs1)C1CCOC(C)(C)C1` (stereo unspecified), the activation is -3.67%.
As for `Cc1ccc(CCC(=O)Nc2ncc(Cc3cc(Cl)ccc3Cl)s2)o1`, the activation is 13.5% (active).
Take `C=CCn1c(Oc2ccc(C(=O)OC)cc2)nc2c1c(=O)n(C)c(=O)n2C`: the activation is -0.9%.
As to `CCCOc1ccc(C(=O)C(CCC(CNCC)C(=O)c2ccc(OCCC)cc2)CNCC)cc1` (stereo unspecified), the activation is 0.75%.
Consider `CCOc1ccc2nc(Nc3nc4ccc(NC(C)=O)cc4s3)sc2c1`, for which the activation is 59.5% (active).
To `COc1ccc(Nc2oc(-c3ccccc3Cl)nc2C#N)cc1` belongs -0.84%.
For `C=CCN(CC=C)S(=O)(=O)c1ccc(C(=O)Nc2nc3c(s2)CCc2ccccc2-3)cc1`, the activation is 1.61%.
Consider `CCOc1ccc(C(O)Cn2c(=N)n(CCN3CCCCC3)c3ccccc32)cc1` (stereo unspecified), for which the activation was -2.38%.
For `COc1cc(SC#N)ccc1N=Cc1c(C)[nH]n(-c2ccc(C)cc2)c1=O`, the activation is 9.72% (active).
To `COCCN(CCOC)S(=O)(=O)c1ccc(C(=O)Nc2nc3c(s2)CCc2ccccc2-3)cc1` belongs 2.54%.
Turning to `O=[N+]([O-])c1ccccc1SNc1ccccn1`, the activation is -1.98%.
Consider `Cc1csc(NC(=O)c2ccc(-c3ccc(Cl)cc3Cl)o2)n1`, for which the activation is 0.5%.
As for `CC1(C)CC(=O)C=C(NCCN2CCNCC2)C1`, the activation is -2.3%.
Take `CCN(C(=O)CSc1ncn[nH]1)c1cccc2ccccc12`: the activation is -1.97%.
For `O=c1oc2cc(O)ccc2cc1-c1ccc(F)cc1` the value was 7.16%.
